# Source: paper PMC7862700, “An all-to-all approach to the identification of sequence-specific readers for epigenetic DNA modifications on cytosine”
# How the values were obtained:
# Assay in all cases: DAPPL (digital affinity profiling via proximity ligation, sequencing); 10 mM Tris-HCl pH 7.5, 50 mM NaCl, 1 mM DTT, 4% glycerol, room temperature, 30 min; GST-TFs on glutathione beads, 16-mer random dsDNA library, 0.1% formaldehyde crosslink after washing; high values mean tight binding
# Details in all cases: protein: recombinant; tags: N-terminal GST; dsDNA, one strand shown
# FLI1 = target: T1, FLI1 (Homo sapiens, UniProt Q01543 1-452)
# T1 sequence: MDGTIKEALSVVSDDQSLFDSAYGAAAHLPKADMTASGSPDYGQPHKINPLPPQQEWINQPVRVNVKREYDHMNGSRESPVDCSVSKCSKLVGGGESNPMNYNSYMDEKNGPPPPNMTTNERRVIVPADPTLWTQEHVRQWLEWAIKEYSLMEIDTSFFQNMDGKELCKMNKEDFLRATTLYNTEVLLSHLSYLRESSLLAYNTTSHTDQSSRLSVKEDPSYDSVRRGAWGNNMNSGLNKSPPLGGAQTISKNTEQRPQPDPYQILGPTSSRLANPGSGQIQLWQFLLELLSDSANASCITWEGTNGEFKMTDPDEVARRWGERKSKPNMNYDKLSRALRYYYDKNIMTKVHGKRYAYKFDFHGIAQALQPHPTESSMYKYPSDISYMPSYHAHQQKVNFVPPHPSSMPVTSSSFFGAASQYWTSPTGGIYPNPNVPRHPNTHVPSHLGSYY
# Outline: (§1)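 Binding signal is defined as a hexamer's read frequency for one factor over its frequency for the tag-only sample. To obtain reads, GST-fused human transcription factors were expressed in yeast, captured on glutathione beads, barcoded with DNA and pooled with that sample. Pools met 200 nmole of a 16-mer random double-stranded DNA library in Tris/NaCl/DTT/glycerol buffer for 30 min at room temperature before washing, 0.1% formaldehyde crosslinking, proximity ligation (BsaI/T4 ligase, 1 h, 37 °C), PCR and Illumina NextSeq500 sequencing.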
# ELK1 = target: T2, ELK1 (Homo sapiens, UniProt P19419 1-428)
# T2 sequence: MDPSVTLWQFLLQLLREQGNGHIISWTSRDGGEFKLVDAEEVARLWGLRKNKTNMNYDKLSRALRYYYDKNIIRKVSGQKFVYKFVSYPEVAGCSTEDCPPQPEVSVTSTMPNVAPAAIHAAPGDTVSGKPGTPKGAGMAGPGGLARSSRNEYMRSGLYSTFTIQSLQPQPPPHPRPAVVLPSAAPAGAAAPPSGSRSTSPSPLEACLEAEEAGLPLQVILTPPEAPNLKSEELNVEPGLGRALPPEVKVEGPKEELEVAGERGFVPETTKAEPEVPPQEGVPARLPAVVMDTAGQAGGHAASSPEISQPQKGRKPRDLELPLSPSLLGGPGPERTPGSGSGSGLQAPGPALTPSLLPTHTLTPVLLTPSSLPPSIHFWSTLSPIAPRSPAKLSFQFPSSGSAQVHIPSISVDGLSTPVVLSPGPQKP
# Outline: as §1
# GABPA = target: T3, GABPA (Homo sapiens, UniProt Q06546 1-454)
# T3 sequence: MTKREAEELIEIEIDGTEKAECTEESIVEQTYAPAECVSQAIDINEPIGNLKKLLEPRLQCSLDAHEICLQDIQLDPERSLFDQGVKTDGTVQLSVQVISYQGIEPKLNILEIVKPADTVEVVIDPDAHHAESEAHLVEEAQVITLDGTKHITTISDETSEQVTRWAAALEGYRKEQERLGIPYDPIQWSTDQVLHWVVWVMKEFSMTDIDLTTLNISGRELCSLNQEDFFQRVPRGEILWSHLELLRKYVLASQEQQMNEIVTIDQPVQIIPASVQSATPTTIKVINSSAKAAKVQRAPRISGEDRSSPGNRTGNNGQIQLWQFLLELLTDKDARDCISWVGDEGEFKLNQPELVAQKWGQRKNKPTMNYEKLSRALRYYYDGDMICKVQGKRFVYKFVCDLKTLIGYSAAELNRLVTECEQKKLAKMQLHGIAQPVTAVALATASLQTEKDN
# Outline: as §1
# ERG = target: T4, ERG (Homo sapiens, UniProt P11308 1-479)
# T4 sequence: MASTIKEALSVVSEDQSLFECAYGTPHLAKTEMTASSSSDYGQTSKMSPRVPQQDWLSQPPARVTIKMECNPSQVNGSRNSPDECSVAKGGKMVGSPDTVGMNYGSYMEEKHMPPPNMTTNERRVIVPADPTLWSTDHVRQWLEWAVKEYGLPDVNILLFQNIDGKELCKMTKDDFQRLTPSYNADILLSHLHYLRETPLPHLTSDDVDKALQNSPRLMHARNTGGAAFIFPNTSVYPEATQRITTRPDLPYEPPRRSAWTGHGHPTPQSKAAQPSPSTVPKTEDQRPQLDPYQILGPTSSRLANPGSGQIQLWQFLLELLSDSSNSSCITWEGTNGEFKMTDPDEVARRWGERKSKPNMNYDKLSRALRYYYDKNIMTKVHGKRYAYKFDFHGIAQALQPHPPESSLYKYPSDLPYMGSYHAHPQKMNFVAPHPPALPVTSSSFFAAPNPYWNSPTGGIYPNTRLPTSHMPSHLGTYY
# Outline: as §1
# ELF1 = ELF1 (Homo sapiens, UniProt P32519 1-619)
# Outline: as §1
# EHF = target: T5, EHF (Homo sapiens, UniProt Q9NZC4 1-300)
# T5 sequence: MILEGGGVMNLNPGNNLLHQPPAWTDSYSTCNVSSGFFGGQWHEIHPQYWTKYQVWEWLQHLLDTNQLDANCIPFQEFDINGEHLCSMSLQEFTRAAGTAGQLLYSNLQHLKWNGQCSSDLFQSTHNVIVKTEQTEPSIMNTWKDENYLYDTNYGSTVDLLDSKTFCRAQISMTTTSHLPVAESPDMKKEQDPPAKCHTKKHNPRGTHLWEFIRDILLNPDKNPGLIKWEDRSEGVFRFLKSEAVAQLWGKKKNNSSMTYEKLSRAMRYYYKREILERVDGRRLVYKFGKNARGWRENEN
# Outline: as §1
# SPI1 = SPI1 (Homo sapiens, UniProt P17947 1-270)
# Outline: as §1
# SPIB = SPIB (Homo sapiens, UniProt Q01892 1-262)
# Outline: as §1
# ELK3 = target: T6, ELK3 (Homo sapiens, UniProt P41970 1-407)
# T6 sequence: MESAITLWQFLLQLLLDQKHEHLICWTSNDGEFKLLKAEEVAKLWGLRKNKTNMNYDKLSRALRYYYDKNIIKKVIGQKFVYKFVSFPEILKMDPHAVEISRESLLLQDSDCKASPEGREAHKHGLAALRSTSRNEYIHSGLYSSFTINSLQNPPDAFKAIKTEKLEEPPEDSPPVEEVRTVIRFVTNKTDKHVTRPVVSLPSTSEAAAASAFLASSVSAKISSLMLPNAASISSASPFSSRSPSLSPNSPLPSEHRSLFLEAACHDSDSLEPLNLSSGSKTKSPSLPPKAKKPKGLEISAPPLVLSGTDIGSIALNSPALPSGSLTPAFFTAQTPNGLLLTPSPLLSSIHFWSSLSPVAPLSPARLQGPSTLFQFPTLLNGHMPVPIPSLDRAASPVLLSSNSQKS
# Outline: as §1
# ETV5 = ETV5 (Homo sapiens, UniProt P41161 1-510)
# Outline: as §1
# ELF4 = ELF4 (Homo sapiens, UniProt Q99607 1-663)
# Outline: as §1
# ETV2 = target: T7, ETV2 (Homo sapiens, UniProt O00321 1-342)
# T7 sequence: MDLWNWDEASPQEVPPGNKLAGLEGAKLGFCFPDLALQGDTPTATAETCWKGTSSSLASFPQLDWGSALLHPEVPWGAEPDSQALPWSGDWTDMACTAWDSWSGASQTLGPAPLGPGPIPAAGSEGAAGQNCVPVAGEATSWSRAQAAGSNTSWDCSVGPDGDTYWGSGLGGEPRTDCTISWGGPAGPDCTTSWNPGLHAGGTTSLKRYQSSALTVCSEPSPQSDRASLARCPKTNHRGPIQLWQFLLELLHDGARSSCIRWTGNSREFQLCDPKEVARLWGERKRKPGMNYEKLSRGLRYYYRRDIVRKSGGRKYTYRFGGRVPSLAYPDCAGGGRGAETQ
# Outline: as §1
# ETV1 = ETV1 (Homo sapiens, UniProt P50549 1-477)
# Outline: as §1
# ERF = target: T8, ERF (Homo sapiens, UniProt P50548 1-548)
# T8 sequence: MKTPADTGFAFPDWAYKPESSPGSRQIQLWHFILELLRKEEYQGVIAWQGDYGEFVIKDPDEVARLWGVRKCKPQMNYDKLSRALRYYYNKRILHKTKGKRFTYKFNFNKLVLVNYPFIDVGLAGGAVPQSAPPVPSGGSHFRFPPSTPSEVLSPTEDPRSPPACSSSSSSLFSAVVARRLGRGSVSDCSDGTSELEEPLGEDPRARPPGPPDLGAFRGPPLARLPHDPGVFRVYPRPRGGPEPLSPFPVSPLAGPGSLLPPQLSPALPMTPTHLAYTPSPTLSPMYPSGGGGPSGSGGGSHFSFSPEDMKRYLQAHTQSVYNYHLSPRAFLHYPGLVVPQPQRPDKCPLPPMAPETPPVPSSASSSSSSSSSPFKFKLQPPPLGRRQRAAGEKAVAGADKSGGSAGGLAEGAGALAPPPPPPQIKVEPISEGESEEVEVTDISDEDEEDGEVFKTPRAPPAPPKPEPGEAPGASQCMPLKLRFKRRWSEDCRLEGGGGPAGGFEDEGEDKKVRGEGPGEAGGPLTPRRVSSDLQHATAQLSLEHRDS
# Outline: as §1
# ETV3L = target: T9, ETV3L (Homo sapiens, UniProt Q6ZN32 1-361)
# T9 sequence: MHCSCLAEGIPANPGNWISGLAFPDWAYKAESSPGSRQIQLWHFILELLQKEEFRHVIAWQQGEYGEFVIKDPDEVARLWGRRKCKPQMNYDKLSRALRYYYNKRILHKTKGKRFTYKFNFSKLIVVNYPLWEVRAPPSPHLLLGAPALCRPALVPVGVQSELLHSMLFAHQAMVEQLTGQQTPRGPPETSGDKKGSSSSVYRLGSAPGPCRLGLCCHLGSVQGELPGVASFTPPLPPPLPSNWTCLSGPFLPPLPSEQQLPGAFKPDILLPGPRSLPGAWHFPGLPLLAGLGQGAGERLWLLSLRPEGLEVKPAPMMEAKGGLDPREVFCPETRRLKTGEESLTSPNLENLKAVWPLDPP
# Outline: as §1
# ETS2 = target: T10, ETS2 (Homo sapiens, UniProt P15036 1-469)
# T10 sequence: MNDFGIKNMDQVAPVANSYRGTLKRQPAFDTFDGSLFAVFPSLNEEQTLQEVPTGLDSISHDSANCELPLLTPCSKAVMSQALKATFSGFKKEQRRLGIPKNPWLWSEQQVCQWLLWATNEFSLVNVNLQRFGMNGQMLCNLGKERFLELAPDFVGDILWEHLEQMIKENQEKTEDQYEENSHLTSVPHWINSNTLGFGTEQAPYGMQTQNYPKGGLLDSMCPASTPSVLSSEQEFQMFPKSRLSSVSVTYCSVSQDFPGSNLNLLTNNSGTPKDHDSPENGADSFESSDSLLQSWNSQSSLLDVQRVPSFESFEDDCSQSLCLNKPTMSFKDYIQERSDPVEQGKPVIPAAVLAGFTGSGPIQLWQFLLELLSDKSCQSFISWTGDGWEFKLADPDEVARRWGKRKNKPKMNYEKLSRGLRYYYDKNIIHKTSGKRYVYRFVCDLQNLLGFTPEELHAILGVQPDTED
# Outline: as §1
# ETV7 = target: T11, ETV7 (Homo sapiens, UniProt Q9Y603 1-341)
# T11 sequence: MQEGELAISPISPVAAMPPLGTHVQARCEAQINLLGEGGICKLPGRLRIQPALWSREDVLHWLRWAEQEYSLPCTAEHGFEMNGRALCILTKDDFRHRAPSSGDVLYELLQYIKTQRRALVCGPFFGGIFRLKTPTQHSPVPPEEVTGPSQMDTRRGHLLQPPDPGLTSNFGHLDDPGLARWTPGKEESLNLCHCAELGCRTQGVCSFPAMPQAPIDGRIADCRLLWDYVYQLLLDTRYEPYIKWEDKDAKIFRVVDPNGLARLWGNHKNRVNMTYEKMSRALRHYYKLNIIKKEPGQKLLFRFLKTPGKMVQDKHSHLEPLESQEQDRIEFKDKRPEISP
# Outline: as §1
# ETV3 = target: T12, ETV3 (Homo sapiens, UniProt P41162-2 1-143)
# T12 sequence: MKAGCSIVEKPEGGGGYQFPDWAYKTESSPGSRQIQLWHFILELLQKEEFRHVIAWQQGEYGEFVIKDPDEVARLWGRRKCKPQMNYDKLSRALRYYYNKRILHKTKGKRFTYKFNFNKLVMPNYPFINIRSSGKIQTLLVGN
# Outline: as §1
# ETV6 = ETV6 (Homo sapiens, UniProt P41212 1-452)
# Outline: as §1
# ETV5, sequence (P41161 whole entry): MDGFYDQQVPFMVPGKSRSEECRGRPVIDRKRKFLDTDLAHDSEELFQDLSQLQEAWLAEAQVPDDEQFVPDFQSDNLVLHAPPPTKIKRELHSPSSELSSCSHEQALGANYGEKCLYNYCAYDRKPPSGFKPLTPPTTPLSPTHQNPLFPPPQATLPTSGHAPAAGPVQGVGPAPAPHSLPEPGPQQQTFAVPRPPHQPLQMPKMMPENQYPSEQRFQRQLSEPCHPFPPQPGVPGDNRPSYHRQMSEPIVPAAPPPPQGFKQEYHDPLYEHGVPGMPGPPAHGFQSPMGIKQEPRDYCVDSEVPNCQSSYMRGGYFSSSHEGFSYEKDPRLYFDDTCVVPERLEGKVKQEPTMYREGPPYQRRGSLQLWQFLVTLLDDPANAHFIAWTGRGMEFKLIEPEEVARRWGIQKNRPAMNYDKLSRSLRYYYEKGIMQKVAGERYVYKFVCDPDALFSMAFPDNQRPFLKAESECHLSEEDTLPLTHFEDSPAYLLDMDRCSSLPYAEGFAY
# ELF1, sequence (P32519 whole entry): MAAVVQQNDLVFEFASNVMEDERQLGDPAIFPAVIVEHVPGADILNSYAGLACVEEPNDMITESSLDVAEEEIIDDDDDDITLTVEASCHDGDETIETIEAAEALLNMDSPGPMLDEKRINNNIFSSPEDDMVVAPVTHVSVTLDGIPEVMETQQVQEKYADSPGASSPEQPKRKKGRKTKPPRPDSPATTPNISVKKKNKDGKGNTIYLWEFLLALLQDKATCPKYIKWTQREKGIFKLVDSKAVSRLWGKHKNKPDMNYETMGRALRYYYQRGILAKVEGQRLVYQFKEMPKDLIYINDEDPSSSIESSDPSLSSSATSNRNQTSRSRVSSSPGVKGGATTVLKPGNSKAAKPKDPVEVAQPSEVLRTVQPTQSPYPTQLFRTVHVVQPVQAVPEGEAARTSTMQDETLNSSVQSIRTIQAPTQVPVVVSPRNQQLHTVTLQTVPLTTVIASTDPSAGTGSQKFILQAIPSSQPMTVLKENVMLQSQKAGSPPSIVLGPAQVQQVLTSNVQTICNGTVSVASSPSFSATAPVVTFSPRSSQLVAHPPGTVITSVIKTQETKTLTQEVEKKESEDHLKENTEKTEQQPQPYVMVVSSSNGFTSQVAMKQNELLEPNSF
# ELF4, sequence (Q99607 whole entry): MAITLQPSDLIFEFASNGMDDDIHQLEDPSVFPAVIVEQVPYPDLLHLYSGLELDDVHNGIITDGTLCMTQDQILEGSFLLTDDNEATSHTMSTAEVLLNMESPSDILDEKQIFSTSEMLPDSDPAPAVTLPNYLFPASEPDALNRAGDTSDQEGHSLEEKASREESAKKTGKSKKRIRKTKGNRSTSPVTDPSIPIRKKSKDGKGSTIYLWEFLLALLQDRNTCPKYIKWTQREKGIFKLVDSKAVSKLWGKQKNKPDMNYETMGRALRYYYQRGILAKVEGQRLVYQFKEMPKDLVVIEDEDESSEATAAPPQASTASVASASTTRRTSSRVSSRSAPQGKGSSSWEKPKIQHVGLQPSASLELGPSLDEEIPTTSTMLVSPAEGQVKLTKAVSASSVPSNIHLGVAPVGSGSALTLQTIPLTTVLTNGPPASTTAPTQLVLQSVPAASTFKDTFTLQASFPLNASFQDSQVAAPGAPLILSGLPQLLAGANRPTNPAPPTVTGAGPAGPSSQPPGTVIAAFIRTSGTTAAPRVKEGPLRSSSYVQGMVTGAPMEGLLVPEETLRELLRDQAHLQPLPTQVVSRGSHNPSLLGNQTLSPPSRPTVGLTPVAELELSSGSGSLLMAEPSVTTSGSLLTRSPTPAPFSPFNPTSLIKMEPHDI
# SPIB, sequence (Q01892 whole entry): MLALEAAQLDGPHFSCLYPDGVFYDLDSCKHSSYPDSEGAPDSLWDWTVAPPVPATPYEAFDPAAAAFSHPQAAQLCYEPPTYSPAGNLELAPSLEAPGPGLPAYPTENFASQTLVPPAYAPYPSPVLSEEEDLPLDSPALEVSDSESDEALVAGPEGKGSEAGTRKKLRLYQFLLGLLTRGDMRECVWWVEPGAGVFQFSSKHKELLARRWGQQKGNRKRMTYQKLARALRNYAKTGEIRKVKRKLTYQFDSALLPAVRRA
# ETV6, sequence (P41212 whole entry): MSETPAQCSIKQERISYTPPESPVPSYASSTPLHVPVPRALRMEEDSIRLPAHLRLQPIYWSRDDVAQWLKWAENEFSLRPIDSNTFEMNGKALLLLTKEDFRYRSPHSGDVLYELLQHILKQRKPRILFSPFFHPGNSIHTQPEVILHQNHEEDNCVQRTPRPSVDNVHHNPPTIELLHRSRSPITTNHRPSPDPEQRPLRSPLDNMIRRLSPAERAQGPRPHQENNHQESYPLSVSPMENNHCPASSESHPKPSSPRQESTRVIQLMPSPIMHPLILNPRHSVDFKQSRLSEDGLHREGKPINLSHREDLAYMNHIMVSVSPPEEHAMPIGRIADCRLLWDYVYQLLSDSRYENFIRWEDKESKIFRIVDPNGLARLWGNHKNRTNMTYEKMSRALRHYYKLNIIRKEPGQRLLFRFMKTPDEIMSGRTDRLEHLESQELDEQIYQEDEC
# ETV1, sequence (P50549 whole entry): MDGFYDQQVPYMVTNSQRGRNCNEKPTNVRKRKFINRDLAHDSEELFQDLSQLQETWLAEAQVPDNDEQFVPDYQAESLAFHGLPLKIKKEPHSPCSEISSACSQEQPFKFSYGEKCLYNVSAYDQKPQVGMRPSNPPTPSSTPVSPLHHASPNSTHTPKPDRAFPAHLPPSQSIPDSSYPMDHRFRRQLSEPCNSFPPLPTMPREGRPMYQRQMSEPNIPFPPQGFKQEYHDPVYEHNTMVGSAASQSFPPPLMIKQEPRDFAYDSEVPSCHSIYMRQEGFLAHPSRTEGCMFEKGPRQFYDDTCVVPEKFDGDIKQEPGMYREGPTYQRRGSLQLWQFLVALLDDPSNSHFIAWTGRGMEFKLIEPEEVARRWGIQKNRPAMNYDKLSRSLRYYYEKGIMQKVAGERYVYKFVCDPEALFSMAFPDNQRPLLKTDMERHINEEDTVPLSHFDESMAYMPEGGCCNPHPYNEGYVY
sequence,measurement,setting,value
TGGGGT,binding signal,FLI1,"1.02 fold enrichment (6-mer frequency, TF over GST control)"
same,binding signal,ELK1,"1.05 fold enrichment (6-mer frequency, TF over GST control)"
same,binding signal,GABPA,"1.12 fold enrichment (6-mer frequency, TF over GST control)"
same,binding signal,ERG,"1.1 fold enrichment (6-mer frequency, TF over GST control)"
same,binding signal,ELF1,"1.09 fold enrichment (6-mer frequency, TF over GST control)"
same,binding signal,EHF,"1.03 fold enrichment (6-mer frequency, TF over GST control)"
same,binding signal,SPI1,"1.04 fold enrichment (6-mer frequency, TF over GST control)"
same,binding signal,SPIB,"1.09 fold enrichment (6-mer frequency, TF over GST control)"
same,binding signal,ELK3,"1.17 fold enrichment (6-mer frequency, TF over GST control)"
same,binding signal,ETV5,"1.13 fold enrichment (6-mer frequency, TF over GST control)"
same,binding signal,ELF4,"1.08 fold enrichment (6-mer frequency, TF over GST control)"
same,binding signal,ETV2,"1.08 fold enrichment (6-mer frequency, TF over GST control)"
same,binding signal,ETV1,"1.14 fold enrichment (6-mer frequency, TF over GST control)"
same,binding signal,ERF,"1.02 fold enrichment (6-mer frequency, TF over GST control)"
same,binding signal,ETV3L,"1.2 fold enrichment (6-mer frequency, TF over GST control)"
same,binding signal,ETS2,"1.2 fold enrichment (6-mer frequency, TF over GST control)"
same,binding signal,ETV7,"1.05 fold enrichment (6-mer frequency, TF over GST control)"
same,binding signal,ETV3,"1.14 fold enrichment (6-mer frequency, TF over GST control)"
same,binding signal,ETV6,"1.09 fold enrichment (6-mer frequency, TF over GST control)"
